Holding throughout (test): NCI-60 one-dose screen, 48 h (100 = growth as untreated, 0 = no growth, -100 = all killed)
Holding throughout (conditions): 10 µM unless noted

Assay [1] concerns NCI-H23 lung.
Assay [2] has as its system NCI-H226 lung.
For assay [3], the system named is NCI-H322M lung.
In assay [4] the test system is HOP-62 NSCLC.
The test system of assay [5] is NCI-H460 lung.
In assay [6] the test system is HOP-92 NSCLC.
Assay [7] deals with NCI-H522 lung.
The subject of assay [8] is A549/ATCC NSCLC.
In assay [9] the test system is 786-0 renal.
Assay [10] concerns COLO 205 colon.
The subject of assay [11] is DU-145 prostate.
Assay [12] concerns K-562 leukemia.
Assay [13] relates to MALME-3M melanoma.
Assay [14] has as its system MDA-MB-231 breast.
Assay [15] relates to RXF 393 renal.
Assay [16] deals with SF-268 CNS.
The test system of assay [17] is SF-295 CNS.
The subject of assay [18] is SF-539 CNS.
Assay [19] concerns UACC-257 melanoma.
In assay [20] the test system is M14 melanoma.

This is part of a sample that, as a whole, favours compounds with a hit. Of some 83,000 tested, about 20% had one in any assay.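 Values shown are percent growth following 48 h exposure of cells in 96-well plates to a single concentration of compound; below 10 was considered active.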 Unmarked numbers belong to inactive results. Active and inactive are the calls of the source.

Regarding `Cc1ccc(S(=O)(=O)C2=C3C(=C(c4ccccc4)c4ccccc43)CN(S(=O)(=O)c3ccc(C)cc3)C2)cc1`, the growth in assay [1] was 47.1%; in assay [2] it was 79.1%; in assay [3], 93.8%; in [4] it was 88.6%; in assay [5], 63.8%; in assay [6], 3.21% (active). In addition, the growth is -45.9% (active) in assay [7]; 70.9% in [8]; 5.02% (active) in assay [9]; 71.3% in [10]; 68.2% in [11]; 18% in assay [12]. The growth in [13] is 72%; in assay [14] it was 48.8%; in assay [15] it was 47.1%; in assay [16] it was 45.3%; in [17], 68.3%; in [18], 74.1%. Also, the growth is 91% in [19] and 70.7% in assay [20].

Turning to `COc1c2occc2c(OC)c2c(=O)c(-c3cc(-c4ccc(F)cc4)c(C#N)c(N)n3)c(C)oc12`, the growth in assay [1] is 36.1%; in assay [2] it was 72.1%; in [3] it was 40.3%; in assay [4], 27.9%; in [5] it was 24.9%; in [6] it was 30.6%. In addition, the growth in assay [7] was 49.4%; in assay [8], 25.2%; in assay [9], 51.2%; in assay [10], 27.2%; in assay [11], 30.3%; in assay [12], 19.5%. For the same compound, the growth in [13] was 88.8%; in [14] it was 30%; in [15], 44.4%; in assay [16] it was 35.5%; in assay [17], 56.5%; in assay [18], 67.7%. In addition, the growth in assay [20] was 70.6%.

As for `COc1ccc(NC(=O)CSc2nc(-c3ccc(OC)c(OC)c3)cc(-c3cc(OC)c(OC)c(OC)c3)n2)cc1`, the growth is 101% in assay [1]; 108% in assay [2]; 90.4% in [3]; 106% in assay [4]; 97.7% in assay [5]; 76.8% in assay [6]. In addition, the growth was 79.6% in [7]; 95.7% in [8]; 95.1% in assay [9]; 82.5% in assay [10]; 112% in assay [11]; 95.7% in assay [12]. For the same compound, the growth is 128% in assay [13]; 91.9% in [14]; 101% in assay [15]; 102% in [16]; 126% in assay [17]; 111% in assay [19]. Moreover, the growth in assay [20] is 102%.

On to `Fc1ccc(CNCCNc2ncnc3c2cnn3-c2ccccc2)cc1`, for which the growth in [1] was 103%; in assay [2] it was 102%; in [3], 100%; in [4], 90.4%; in [5], 104%; in assay [6], 61.8%. Further, the growth in assay [7] was 99.9%; in assay [8] it was 91.7%; in assay [9] it was 83.5%; in assay [10], 89.6%; in [11], 114%; in [12], 83.3%. Further, the growth is 92.4% in assay [13]; 79% in [14]; 74.6% in [15]; 92.3% in assay [16]; 100% in assay [18]; 85.6% in assay [19]. Moreover, the growth in assay [20] is 103%.

For the compound `Cc1cc(C(C)(C)C)ccc1S`, the growth was 108% in [1]; 96.3% in assay [2]; 95.9% in assay [3]; 96.2% in [4]; 114% in assay [5]; 86.3% in [6]. The growth in assay [7] was 85.8%; in [8], 111%; in assay [9], 99.9%; in [10], 116%; in assay [11], 116%; in assay [12], 99.8%. Besides, the growth in assay [13] is 113%; in assay [14] it was 115%; in assay [15] it was 103%; in assay [16] it was 102%; in assay [17], 102%; in assay [19], 108%. Also, the growth in [20] was 112%.

As to `C/C=C/C1=CN2C(=O)c3cc(OC4OC(C)C(NC)C(C)(O)C4O)c(C)cc3N=C[C@@H]2C1` (stereo partly specified), the growth in assay [1] was -31.7% (active); in assay [2], 6.1% (active); in [3], -20.1% (active); in [4], -8.97% (active); in assay [5] it was -18.4% (active); in assay [6], 2.06% (active). In addition, the growth in assay [7] is -12.7% (active); in assay [8], 7.17% (active); in assay [9] it was 0.564% (active); in [10], -42.4% (active); in assay [11], -18.6% (active); in assay [12] it was 5.83% (active). The growth in assay [13] was -43% (active); in [14], 15.7%; in assay [15], -44.9% (active); in assay [16] it was -28.8% (active); in assay [17], -23.1% (active); in assay [18] it was -44.9% (active). In addition, the growth is -1.62% (active) in [19] and -60.5% (active) in [20].

Regarding `O=[N+]([O-])c1ccc(Sc2ncccn2)c([N+](=O)[O-])c1`, the growth was 53.5% in [1]; 96.3% in [2]; 97.7% in assay [3]; 94.6% in [4]; 95.4% in assay [5]; 18% in [6]. The growth in assay [7] is -50.1% (active); in assay [8], 67.9%; in assay [9] it was 61.3%; in assay [10], 21%; in [11], 11.1%; in assay [12], 12.7%. Besides, the growth in assay [13] is 75.8%; in assay [14], 68.6%; in assay [15], -38.6% (active); in assay [16] it was 52.8%; in assay [17], 111%; in [18], 96.7%. Also, the growth is 29.4% in assay [19] and 62.5% in assay [20].

For `N#C/C(=C1C=C/C(=N/O)C(Cl)=C/1)c1ccc(Cl)cc1`, the growth in assay [1] was 104%; in assay [2], 71.5%; in assay [3], 118%; in [4], 45.7%; in [5], 78.3%; in assay [6], 70.5%. Also, the growth is 67.7% in [7]; 88.8% in [8]; 63.5% in assay [9]; 99.8% in assay [10]; 35.5% in assay [11]; 42.6% in assay [12]. Besides, the growth was 112% in assay [13]; 61.4% in assay [14]; 81.9% in assay [15]; 54.5% in assay [16]; 141% in assay [17]; 18.8% in [18]. The results for the growth in assay [19] and in assay [20] were 76.2% and 85.1%, respectively.

The values are drawn from PubChem BioAssay (NCI).
